Measurements taken from PubChem BioAssay (Tox21).
Active and inactive are the calls of the source. Where a call stands in place of a potency, no number is given. Unless noted, the call rests on the fitted dose curve; in most records, active means well fitted curve in the direction sought with a large enough effect in the repeat runs; inconclusive means weak or mixed curves; inactive means no such curve, though single readings can be large; an effect the other way counts as inactive or inconclusive.

Target: Estrogen receptor (Homo sapiens) (UniProt P03372)
Assay: qHTS assay to identify small molecule agonists of the estrogen receptor alpha (ER-alpha) signaling pathway (AID 743075; calls by dose curve;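 further: HEK293 GripTite cells with ER-alpha and UAS-driven beta-lactamase reporter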)
Details: HEK293 ER-alpha-UAS-bla, beta-lactamase FRET ratio, 18 h; series mostly up to 70.1 µM
Potency means the concentration at half of the fitted maximal effect.

Estrogen receptor (Homo sapiens), sequence (P03372 whole entry, looked up): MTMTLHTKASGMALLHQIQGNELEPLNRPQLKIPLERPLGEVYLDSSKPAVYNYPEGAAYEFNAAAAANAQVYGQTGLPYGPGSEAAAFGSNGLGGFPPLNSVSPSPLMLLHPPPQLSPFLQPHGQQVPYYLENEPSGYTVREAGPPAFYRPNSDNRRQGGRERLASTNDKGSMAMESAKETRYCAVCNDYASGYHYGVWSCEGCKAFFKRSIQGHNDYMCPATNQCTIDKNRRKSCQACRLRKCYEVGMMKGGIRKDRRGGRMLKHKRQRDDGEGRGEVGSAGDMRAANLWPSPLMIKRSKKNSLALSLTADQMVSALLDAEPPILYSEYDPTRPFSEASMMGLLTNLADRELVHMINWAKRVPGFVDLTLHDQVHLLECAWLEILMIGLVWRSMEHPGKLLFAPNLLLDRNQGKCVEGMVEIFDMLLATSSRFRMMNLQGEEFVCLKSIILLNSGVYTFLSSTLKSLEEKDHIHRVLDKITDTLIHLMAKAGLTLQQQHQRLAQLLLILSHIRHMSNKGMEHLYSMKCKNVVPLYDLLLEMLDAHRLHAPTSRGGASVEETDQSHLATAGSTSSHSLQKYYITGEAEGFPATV

SMILES | Potency
O=C1CSC2(CCN(CCCN3c4ccccc4Sc4ccc(Cl)cc43)CC2)N1 | inactive
O=C(OC1C[C@@H]2CC3C[C@H](C1)N2CC3=O)c1c[nH]c2ccccc12 (some centres undefined) | inactive
Cn1c(O)c(N=NC(N)=S)c2ccccc21 | inactive
CCCCCCC(=O)O[C@H]1CC[C@H]2[C@@H]3CCc4cc(O)ccc4[C@H]3CC[C@]12C | 0.0007 µM [inconclusive] (active)
O=C(O)CN(CC(=O)O)CC1=CC2C(=CC1=O)Oc1cc(O)c(CN(CC(=O)O)CC(=O)O)cc1C21OC(=O)c2ccccc21 (centres undefined) | inactive
CCC(=O)O[C@H]1CC[C@H]2[C@@H]3CCc4cc(O)ccc4[C@H]3CC[C@]12C | 0.0013 µM [inconclusive] (active)
O=C(CCCN1CCC(n2c(=S)[nH]c3ccccc32)CC1)c1ccc(F)cc1 | inactive
C=C1CC[C@@H]2[C@](C)(CO)[C@H](O)CC[C@@]2(C)[C@@H]1C/C=C1/C(=O)OC[C@H]1O | inactive
CC(CC(c1ccccc1)c1ccccc1)NC(C)(C)C (centres undefined) | inactive
CCCCCCCCCCCCCCCCSCC(COC)COP(=O)([O-])OCC[N+](C)(C)C (centres undefined) | inactive
N#CC(c1ccc(Cl)cc1)c1c(Cl)cc(-n2ncc(=O)[nH]c2=O)cc1Cl (centres undefined) | inactive
C[C@H](/C=C/[C@H](C)C(C)(C)O)[C@H]1CC[C@H]2/C(=C/C=C3C[C@@H](O)C[C@H](O)C3)CCC[C@]12C | inactive
CC(C)(C)c1ccc(CN2CCN(C(c3ccccc3)c3ccc(Cl)cc3)CC2)cc1 (centres undefined) | inactive

Target: Estrogen receptor (Homo sapiens) (UniProt P03372)
Assay: qHTS assay to identify small molecule agonists of the estrogen receptor alpha (ER-alpha) signaling pathway using the BG1 cell line (AID 743079); further: nearly all actives have a fitted effect of over 20% in size
Details: BG1Luc4E2 cells, ERE-luciferase agonist, 22 h; activation: at 70.3 µM (top of the series)

SMILES | Potency | activation
O=C(OC1C[C@@H]2CC3C[C@H](C1)N2CC3=O)c1c[nH]c2ccccc12 (some centres undefined) | inactive | –
Cn1c(O)c(N=NC(N)=S)c2ccccc21 | inactive | –
CO[C@H]1C[C@@H]2CC[C@@H](C)[C@@](O)(O2)C(=O)C(=O)N2CCCC[C@H]2C(=O)O[C@H]([C@H](C)C[C@@H]2CC[C@@H](OCCO)[C@H](OC)C2)CC(=O)[C@H](C)/C=C(\C)[C@@H](O)[C@@H](OC)C(=O)[C@H](C)C[C@H](C)/C=C/C=C/C=C/1C | inactive | –
CC#CCC(C)[C@H](O)/C=C/[C@@H]1[C@H]2c3cccc(CCCC(=O)O)c3O[C@H]2C[C@H]1O (some centres undefined) | 26.6 µM (active) | –
CCCCCCC(=O)O[C@H]1CC[C@H]2[C@@H]3CCc4cc(O)ccc4[C@H]3CC[C@]12C | – | 66.1% (active)
CCC(=O)Oc1ccc2c(c1)CC[C@@H]1[C@@H]2CC[C@]2(C)[C@@H](OC(=O)CC)CC[C@@H]12 | – | 99.5% (active)
CCC(=O)O[C@H]1CC[C@H]2[C@@H]3CCc4cc(O)ccc4[C@H]3CC[C@]12C | – | 52.2% (active)
C=C1CC[C@@H]2[C@](C)(CO)[C@H](O)CC[C@@]2(C)[C@@H]1C/C=C1/C(=O)OC[C@H]1O | inactive | –
CC(CC(c1ccccc1)c1ccccc1)NC(C)(C)C (centres undefined) | inactive | –
CCCCCCCCCCCCCCCCSCC(COC)COP(=O)([O-])OCC[N+](C)(C)C (centres undefined) | inactive | –
CC(=O)O[C@]1(C(C)=O)CC[C@H]2[C@@H]3CCC4=CC(=O)CC[C@]4(C)[C@@]3(F)[C@@H](O)C[C@@]21C | 2.66 µM (active) | –
N#CC(c1ccc(Cl)cc1)c1c(Cl)cc(-n2ncc(=O)[nH]c2=O)cc1Cl (centres undefined) | inactive | –
CC(C(=O)O)c1ccc(N2Cc3ccccc3C2=O)cc1 (centres undefined) | 0.119 µM (active) | –

Tested on: not listed separately
Assay: qHTS assay to identify small molecule antagonists of the estrogen receptor alpha (ER-alpha) signaling pathway using the BG1 cell line (AID 743080; calls by dose curve; further: nearly all actives have a fitted effect of over 25% in size)
Details: BG1Luc4E2 ERE-luciferase antagonist mode, luminescence; series mostly up to 70.3 µM
Procedure, shortened: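 Antagonist mode: compounds in DMSO were pinned onto BG1-Luc-4E2 cells alongside 17beta-estradiol agonist, incubated 21.5 h, and ERE-driven luciferase measured with ONE-Glo. Cytotoxicity was multiplexed using CellTiter-Fluor fluorescence.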

SMILES | Potency
CO[C@H]1C[C@@H]2CC[C@@H](C)[C@@](O)(O2)C(=O)C(=O)N2CCCC[C@H]2C(=O)O[C@H]([C@H](C)C[C@@H]2CC[C@@H](OCCO)[C@H](OC)C2)CC(=O)[C@H](C)/C=C(\C)[C@@H](O)[C@@H](OC)C(=O)[C@H](C)C[C@H](C)/C=C/C=C/C=C/1C | 0.0047 µM (active)
CCC(=O)Oc1ccc2c(c1)CC[C@@H]1[C@@H]2CC[C@]2(C)[C@@H](OC(=O)CC)CC[C@@H]12 | inactive
O=C(O)CN(CC(=O)O)CC1=CC2C(=CC1=O)Oc1cc(O)c(CN(CC(=O)O)CC(=O)O)cc1C21OC(=O)c2ccccc21 (centres undefined) | inactive
CCC(=O)O[C@H]1CC[C@H]2[C@@H]3CCc4cc(O)ccc4[C@H]3CC[C@]12C | inactive
CC(CC(c1ccccc1)c1ccccc1)NC(C)(C)C (centres undefined) | inactive
CCCCCCCCCCCCCCCCSCC(COC)COP(=O)([O-])OCC[N+](C)(C)C (centres undefined) | inactive
C=C1C(=O)O[C@H]2[C@H]1CC/C(C)=C\CC[C@@]1(C)O[C@@H]21 | inactive
CC(C(=O)O)c1ccc(N2Cc3ccccc3C2=O)cc1 (centres undefined) | 16.8 µM (active)
C[C@H](/C=C/[C@H](C)C(C)(C)O)[C@H]1CC[C@H]2/C(=C/C=C3C[C@@H](O)C[C@H](O)C3)CCC[C@]12C | 29.8 µM (active)
CC(C)(C)c1ccc(CN2CCN(C(c3ccccc3)c3ccc(Cl)cc3)CC2)cc1 (centres undefined) | inactive

Tested on: not listed separately
Assay: qHTS assay to identify small molecule antagonists of the estrogen receptor alpha (ER-alpha) signaling pathway using the BG1 cell line - cell viability counter screen (AID 743081);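 further: compound given together with 17beta-estradiol as the ER stimulus; nearly all actives have a fitted effect of over 45% in size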
Details: BG1Luc4E2 viability, CellTiter-Fluor, 22 h; series mostly up to 70.3 µM

SMILES | Potency
COc1ccc(-c2noc(CC(=O)O)c2-c2ccc(OC)cc2)cc1 | inactive
CN1c2cc(O)c(N=NC(N)=O)cc2CC1S(=O)(=O)O (centres undefined) | inactive
CC(C)(C)NCC(O)c1ccc(O)c(CO)n1 (centres undefined) | inactive
CCCCCCCCCCCCCCCCCCCCCC(=O)Nc1ccn([C@@H]2O[C@H](CO)[C@@H](O)[C@@H]2O)c(=O)n1 | inactive
COc1ccc(CC2c3cc(OC)c(OC)cc3CC[N+]2(C)CCC(=O)OCCCCCOC(=O)CC[N+]2(C)CCc3cc(OC)c(OC)cc3C2Cc2ccc(OC)c(OC)c2)cc1OC (centres undefined) | inactive
CO[C@H]1C[C@@H]2CC[C@@H](C)[C@@](O)(O2)C(=O)C(=O)N2CCCC[C@H]2C(=O)O[C@H]([C@H](C)C[C@@H]2CC[C@@H](OCCO)[C@H](OC)C2)CC(=O)[C@H](C)/C=C(\C)[C@@H](O)[C@@H](OC)C(=O)[C@H](C)C[C@H](C)/C=C/C=C/C=C/1C | 21.1 µM (active)
CC#CCC(C)[C@H](O)/C=C/[C@@H]1[C@H]2c3cccc(CCCC(=O)O)c3O[C@H]2C[C@H]1O (some centres undefined) | inactive
CCCCCCC(=O)O[C@H]1CC[C@H]2[C@@H]3CCc4cc(O)ccc4[C@H]3CC[C@]12C | inactive
CCC(=O)Oc1ccc2c(c1)CC[C@@H]1[C@@H]2CC[C@]2(C)[C@@H](OC(=O)CC)CC[C@@H]12 | inactive
CCCCC(C)(O)C/C=C/[C@H]1[C@H](O)CC(=O)[C@@H]1CCCCCCC(=O)OC (some centres undefined) | inactive
CN1CCN2c3ncccc3Cc3ccccc3C2C1 (centres undefined) | inactive
CCC(=O)O[C@H]1CC[C@H]2[C@@H]3CCc4cc(O)ccc4[C@H]3CC[C@]12C | inactive
CCCCCCCCCCCCCCCCCC(=O)OCC(C)O (centres undefined) | 21.1 µM (active)
C/C1=C2N=C(/C=C3N=C(/C(C)=C4\[N-][C@@](C)([C@@H]5N=C1[C@](C)(CCC(=O)NCC(C)OP(=O)(O)O[C@H]1[C@@H](O)[C@@H](n6cnc7cc(C)c(C)cc76)O[C@@H]1CO)[C@H]5CC(N)=O)[C@@](C)(CC(N)=O)[C@@H]4CCC(N)=O)[C@@](C)(CC(N)=O)[C@@H]\3CCC(N)=O)C(C)(C)[C@@H]/2CCC(N)=O.CC(=O)O.[Co] (some centres undefined) | 33.5 µM (active)
C=C1CC[C@@H]2[C@](C)(CO)[C@H](O)CC[C@@]2(C)[C@@H]1C/C=C1/C(=O)OC[C@H]1O | inactive
CC(=O)Nc1c(I)c(C(=O)O)c(I)c(N(C)C(C)=O)c1I | inactive
CC(=O)Oc1cccc(C(=O)O)c1OC(C)=O | inactive
CC(C)NCC(O)COc1ccccc1-n1cccc1 (centres undefined) | inactive
CCCCCCCCCCCCCCCCSCC(COC)COP(=O)([O-])OCC[N+](C)(C)C (centres undefined) | inactive
C=C1C(=O)O[C@H]2[C@H]1CC/C(C)=C\CC[C@@]1(C)O[C@@H]21 | inactive
O=[n+]1ccn([O-])c2ccccc21 | inactive
CC(/C=C/C=C(\C)C(=O)O[C@@H]1O[C@H](CO[C@@H]2O[C@H](CO)[C@@H](O)[C@H](O)[C@H]2O)[C@@H](O)[C@H](O)[C@H]1O)=C\C=C\C=C(C)\C=C\C=C(/C)C(=O)O[C@@H]1O[C@H](CO[C@@H]2O[C@H](CO)[C@@H](O)[C@H](O)[C@H]2O)[C@@H](O)[C@H](O)[C@H]1O | inactive
CC(CCc1ccc(O)cc1)NCC(O)c1ccc(O)cc1 (centres undefined) | inactive
CC(=O)O[C@]1(C(C)=O)CC[C@H]2[C@@H]3CCC4=CC(=O)CC[C@]4(C)[C@@]3(F)[C@@H](O)C[C@@]21C | inactive
N#CC(c1ccc(Cl)cc1)c1c(Cl)cc(-n2ncc(=O)[nH]c2=O)cc1Cl (centres undefined) | inactive
CC(C(=O)O)c1ccc(N2Cc3ccccc3C2=O)cc1 (centres undefined) | inactive
C[C@H](/C=C/[C@H](C)C(C)(C)O)[C@H]1CC[C@H]2/C(=C/C=C3C[C@@H](O)C[C@H](O)C3)CCC[C@]12C | inactive
CC(C)(C)c1ccc(CN2CCN(C(c3ccccc3)c3ccc(Cl)cc3)CC2)cc1 (centres undefined) | inactive
